# Results published in the supplement of paper PMC6555819.
# Assays:
# Assay in all cases: PBM binding z-score (relative to random genomic background probes); higher = stronger binding; sequences stand for … in GC…GCGATTGACAGCGTAGAATGAAGG
# [1] = system: RARb homodimer (NR concentration 270 nM)
# Outline: (§1)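 Custom Agilent 4×180K protein-binding microarrays carried double-stranded probes. Their 34-nt variable regions held direct-repeat seeds, single-nucleotide variants, half-site ablations and random human genomic background sequences. Arrays were incubated 1 h with ligand-free nuclear receptor dimers in PBS pH 7.4, 2% milk, 0.02% Triton X-100, 1 mM DTT, 0.2 mg/mL BSA and 0.4 mg/ml salmon testes DNA. Antibodies against each partner (one per run) detected binding, and scanned fluorescence was regression-normalized. Binding z-scores use random background probes as reference.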
# [2] = system: RARg:RXRa (NR concentration 270 nM, RXRa partner concentration 90 nM)
# Outline: as §1
# [3] = system: RARg homodimer (NR concentration 270 nM)
# Outline: as §1
# [4] = system: RXRa DBDmut IVT, anti-RXR (DBD mutation: RXRa K156A/R161A, NR concentration 90 nM)
# Outline: as §1
# [5] = system: RXRa homodimer (NR concentration 180 nM)
# Outline: as §1
# [6] = system: THRa:RXRa (NR concentration 90 nM, RXRa partner concentration 90 nM)
# Outline: as §1
# [7] = system: THRa homodimer (NR concentration 90 nM)
# Outline: as §1
# [8] = system: VDR homodimer (NR concentration 270 nM)
# Outline: as §1
Sequence,PBM binding z-score [1],PBM binding z-score [2],PBM binding z-score [3],PBM binding z-score [4],PBM binding z-score [5],PBM binding z-score [6],PBM binding z-score [7],PBM binding z-score [8]
GGAACGAGGGCAAAGCTGATAGCATCTGTCGACG,0.567,1.03,1.5,2.13,0.836,0.546,-0.597,0.452
TCGAGTAGTTTAGTCGGGGCATTCAGCCAACATA,0.253,-0.495,-0.511,0.57,-0.338,0.245,0.214,0.234
CAAACTTGGTCAAGAGGTCAAAGTCCGCTTCCCG,4.85,5.94,4.95,2.03,6.1,3.78,1.66,3.57
CCTCGGAGTACAACAGGAGGTCAGAGCTGCCAGA,2.99,3.01,2.39,1.27,1.86,2.16,0.436,1.47
CGTCCAAGCTCATAGGAGGTCAGTGAAGACAGAT,2.8,1.69,2.04,0.593,1.22,2.38,0.642,0.938
ATCGAAAGGTCGATGGTGAGTATACCCACCCGAA,1.45,3.25,3.01,0.438,3.21,1.26,-0.577,0.213
CGAAATAGGTCATCCAGGACAGTGAATACATTGA,3.71,5.08,4.84,2.26,4.96,3.96,1.19,1.92
